What was measured:
Assay in all cases: DAPPL (digital affinity profiling via proximity ligation, sequencing); 10 mM Tris-HCl pH 7.5, 50 mM NaCl, 1 mM DTT, 4% glycerol, room temperature, 30 min; GST-TFs on glutathione beads, 16-mer random dsDNA library, 0.1% formaldehyde crosslink after washing; high values mean tight binding
FEV = biological target: T1, FEV (Homo sapiens, UniProt Q99581 1-238); conditions: protein: recombinant; tags: N-terminal GST; dsDNA, one strand shown
T1 sequence: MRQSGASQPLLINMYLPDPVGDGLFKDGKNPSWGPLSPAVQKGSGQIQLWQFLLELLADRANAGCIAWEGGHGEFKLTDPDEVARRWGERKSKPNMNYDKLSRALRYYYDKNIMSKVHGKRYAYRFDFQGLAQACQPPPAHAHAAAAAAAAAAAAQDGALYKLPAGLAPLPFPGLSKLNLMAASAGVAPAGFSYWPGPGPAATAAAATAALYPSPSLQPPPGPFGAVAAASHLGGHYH
Procedure, shortened: (§1)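 Each value of binding signal is a hexamer's read frequency for a factor divided by the same hexamer's frequency in the tag-only sample. Barcoded, bead-captured GST fusions of human transcription factors made in yeast were pooled with that sample and incubated with 200 nmole of a random double-stranded 16-mer DNA library in Tris/NaCl/DTT/glycerol buffer at room temperature for 30 min. Washing, 0.1% formaldehyde crosslinking, proximity ligation, PCR and Illumina NextSeq500 sequencing followed.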

ETV5 = ETV5 (Homo sapiens, UniProt P41161 1-510); conditions: protein: recombinant; tags: N-terminal GST; dsDNA, one strand shown
Sequence of ETV5 (P41161 whole entry): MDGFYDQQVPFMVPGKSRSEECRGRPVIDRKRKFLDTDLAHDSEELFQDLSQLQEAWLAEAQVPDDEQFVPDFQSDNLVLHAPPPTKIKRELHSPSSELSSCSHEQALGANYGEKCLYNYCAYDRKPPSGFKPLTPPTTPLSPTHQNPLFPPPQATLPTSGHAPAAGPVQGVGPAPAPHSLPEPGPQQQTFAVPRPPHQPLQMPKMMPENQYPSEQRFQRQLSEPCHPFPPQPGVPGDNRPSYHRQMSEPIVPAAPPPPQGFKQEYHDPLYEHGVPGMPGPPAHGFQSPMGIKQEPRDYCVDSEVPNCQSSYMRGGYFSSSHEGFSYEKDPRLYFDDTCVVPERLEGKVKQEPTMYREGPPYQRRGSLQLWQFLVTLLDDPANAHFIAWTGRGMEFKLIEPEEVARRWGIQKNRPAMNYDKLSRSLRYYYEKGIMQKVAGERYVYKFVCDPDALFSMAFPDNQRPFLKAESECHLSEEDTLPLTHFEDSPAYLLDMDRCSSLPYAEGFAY
Procedure, shortened: as §1

HSF1 = HSF1 (Homo sapiens, UniProt Q00613 1-529); conditions: protein: recombinant; tags: N-terminal GST; chain copies: 3; dsDNA, one strand shown
Sequence of HSF1 (Q00613 whole entry): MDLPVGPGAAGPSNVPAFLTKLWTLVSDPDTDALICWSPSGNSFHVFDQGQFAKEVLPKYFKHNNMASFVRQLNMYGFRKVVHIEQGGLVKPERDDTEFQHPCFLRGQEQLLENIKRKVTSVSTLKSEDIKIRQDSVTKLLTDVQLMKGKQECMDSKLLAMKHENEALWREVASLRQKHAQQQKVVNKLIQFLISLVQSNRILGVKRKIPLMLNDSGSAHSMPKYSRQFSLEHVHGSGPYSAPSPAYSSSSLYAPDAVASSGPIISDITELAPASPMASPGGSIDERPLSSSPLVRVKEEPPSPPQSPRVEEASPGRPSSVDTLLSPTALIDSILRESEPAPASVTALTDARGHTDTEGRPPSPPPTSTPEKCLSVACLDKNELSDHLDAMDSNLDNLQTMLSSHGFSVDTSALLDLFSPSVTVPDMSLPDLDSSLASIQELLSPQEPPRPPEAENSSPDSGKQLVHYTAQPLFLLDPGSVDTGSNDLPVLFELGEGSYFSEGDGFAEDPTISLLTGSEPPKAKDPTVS
Procedure, shortened: as §1

SPIC = biological target: T2, SPIC (Homo sapiens, UniProt Q8N5J4 1-248); conditions: protein: recombinant; tags: N-terminal GST; dsDNA, one strand shown
T2 sequence: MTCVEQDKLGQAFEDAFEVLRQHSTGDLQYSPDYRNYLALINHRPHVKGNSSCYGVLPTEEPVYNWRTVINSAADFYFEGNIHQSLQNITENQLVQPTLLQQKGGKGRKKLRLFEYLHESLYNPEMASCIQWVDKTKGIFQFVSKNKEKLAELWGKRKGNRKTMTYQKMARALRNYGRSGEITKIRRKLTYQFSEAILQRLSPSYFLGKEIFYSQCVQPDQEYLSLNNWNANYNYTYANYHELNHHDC
Procedure, shortened: as §1

ELF4 = ELF4 (Homo sapiens, UniProt Q99607 1-663); conditions: protein: recombinant; tags: N-terminal GST; dsDNA, one strand shown
Sequence of ELF4 (Q99607 whole entry): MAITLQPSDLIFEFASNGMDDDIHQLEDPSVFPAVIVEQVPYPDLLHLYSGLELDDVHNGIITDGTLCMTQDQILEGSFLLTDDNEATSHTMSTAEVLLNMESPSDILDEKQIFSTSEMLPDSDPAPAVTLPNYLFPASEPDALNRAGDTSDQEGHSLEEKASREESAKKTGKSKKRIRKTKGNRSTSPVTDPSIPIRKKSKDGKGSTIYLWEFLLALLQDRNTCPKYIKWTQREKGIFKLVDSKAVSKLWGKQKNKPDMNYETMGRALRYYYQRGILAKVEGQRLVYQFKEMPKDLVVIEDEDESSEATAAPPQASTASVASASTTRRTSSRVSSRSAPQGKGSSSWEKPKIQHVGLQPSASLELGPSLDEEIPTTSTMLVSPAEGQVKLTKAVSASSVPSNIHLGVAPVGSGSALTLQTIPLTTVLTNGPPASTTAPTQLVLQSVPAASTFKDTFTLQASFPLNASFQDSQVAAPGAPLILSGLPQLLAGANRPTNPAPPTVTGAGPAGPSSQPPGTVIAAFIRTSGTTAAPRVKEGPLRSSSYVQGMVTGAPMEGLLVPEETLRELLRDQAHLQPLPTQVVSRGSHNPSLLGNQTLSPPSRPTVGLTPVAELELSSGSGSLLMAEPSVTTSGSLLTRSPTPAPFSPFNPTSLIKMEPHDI
Procedure, shortened: as §1

ELK4 = biological target: T3, ELK4 (Homo sapiens, UniProt P28324-2 1-405); conditions: protein: recombinant; tags: N-terminal GST; dsDNA, one strand shown
T3 sequence: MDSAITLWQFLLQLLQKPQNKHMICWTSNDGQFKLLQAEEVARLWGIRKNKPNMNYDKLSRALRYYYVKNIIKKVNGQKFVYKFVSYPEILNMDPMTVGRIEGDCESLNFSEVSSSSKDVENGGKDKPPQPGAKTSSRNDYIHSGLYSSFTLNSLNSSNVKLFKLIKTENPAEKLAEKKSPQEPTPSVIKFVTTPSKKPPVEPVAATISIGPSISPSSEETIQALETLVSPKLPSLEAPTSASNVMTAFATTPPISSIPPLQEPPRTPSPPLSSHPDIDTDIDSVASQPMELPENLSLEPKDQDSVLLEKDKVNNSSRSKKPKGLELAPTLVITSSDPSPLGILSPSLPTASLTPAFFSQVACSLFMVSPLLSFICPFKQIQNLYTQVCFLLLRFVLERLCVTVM
Procedure, shortened: as §1

ETV2 = biological target: T4, ETV2 (Homo sapiens, UniProt O00321 1-342); conditions: protein: recombinant; tags: N-terminal GST; dsDNA, one strand shown
T4 sequence: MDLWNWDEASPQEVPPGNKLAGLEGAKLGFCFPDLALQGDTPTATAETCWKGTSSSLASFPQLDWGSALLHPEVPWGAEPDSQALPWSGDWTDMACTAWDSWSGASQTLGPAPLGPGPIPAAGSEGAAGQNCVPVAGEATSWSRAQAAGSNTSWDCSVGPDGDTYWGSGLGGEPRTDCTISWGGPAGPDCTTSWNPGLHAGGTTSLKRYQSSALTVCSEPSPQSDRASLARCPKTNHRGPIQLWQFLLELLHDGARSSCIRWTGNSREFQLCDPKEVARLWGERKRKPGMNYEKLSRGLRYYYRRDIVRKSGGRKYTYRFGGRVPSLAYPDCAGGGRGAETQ
Procedure, shortened: as §1

ELF3 = biological target: T5, ELF3 (Homo sapiens, UniProt P78545 1-371); conditions: protein: recombinant; tags: N-terminal GST; dsDNA, one strand shown
T5 sequence: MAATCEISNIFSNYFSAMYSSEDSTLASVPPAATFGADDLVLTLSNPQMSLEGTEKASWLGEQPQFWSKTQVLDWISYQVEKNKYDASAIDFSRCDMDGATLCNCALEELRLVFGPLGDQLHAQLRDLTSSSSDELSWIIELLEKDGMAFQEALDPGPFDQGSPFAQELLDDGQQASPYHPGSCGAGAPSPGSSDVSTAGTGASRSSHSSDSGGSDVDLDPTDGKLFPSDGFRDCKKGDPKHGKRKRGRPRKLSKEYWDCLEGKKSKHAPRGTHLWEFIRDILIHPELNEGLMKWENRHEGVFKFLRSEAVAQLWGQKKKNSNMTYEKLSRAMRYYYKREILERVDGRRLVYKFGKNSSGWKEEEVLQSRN
Procedure, shortened: as §1

CRX = CRX (Homo sapiens, UniProt O43186 1-299); conditions: protein: recombinant; tags: N-terminal GST; dsDNA, one strand shown
Sequence of CRX (O43186 whole entry): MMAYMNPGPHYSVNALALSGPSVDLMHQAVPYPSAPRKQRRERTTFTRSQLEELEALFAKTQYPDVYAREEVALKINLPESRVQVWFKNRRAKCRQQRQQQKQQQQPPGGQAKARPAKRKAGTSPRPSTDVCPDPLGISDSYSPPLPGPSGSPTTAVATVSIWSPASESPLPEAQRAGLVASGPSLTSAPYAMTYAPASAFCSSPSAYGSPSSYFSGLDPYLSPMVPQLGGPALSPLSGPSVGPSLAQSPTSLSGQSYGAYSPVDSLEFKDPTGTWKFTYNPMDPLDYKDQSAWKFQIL
Procedure, shortened: as §1

ETV1 = ETV1 (Homo sapiens, UniProt P50549 1-477); conditions: protein: recombinant; tags: N-terminal GST; dsDNA, one strand shown
Sequence of ETV1 (P50549 whole entry): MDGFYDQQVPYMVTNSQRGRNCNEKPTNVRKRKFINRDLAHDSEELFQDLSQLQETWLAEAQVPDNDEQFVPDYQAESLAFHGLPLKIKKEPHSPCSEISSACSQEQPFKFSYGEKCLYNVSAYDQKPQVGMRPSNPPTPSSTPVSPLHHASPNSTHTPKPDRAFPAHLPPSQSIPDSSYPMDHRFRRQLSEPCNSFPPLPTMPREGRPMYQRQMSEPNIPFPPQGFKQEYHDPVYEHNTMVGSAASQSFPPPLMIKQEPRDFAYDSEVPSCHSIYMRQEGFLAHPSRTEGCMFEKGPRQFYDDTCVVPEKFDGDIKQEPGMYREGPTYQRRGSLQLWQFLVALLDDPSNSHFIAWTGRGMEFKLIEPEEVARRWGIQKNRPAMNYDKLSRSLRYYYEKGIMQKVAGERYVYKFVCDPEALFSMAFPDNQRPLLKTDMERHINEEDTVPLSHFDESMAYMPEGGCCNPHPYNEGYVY
Procedure, shortened: as §1

ERF = biological target: T6, ERF (Homo sapiens, UniProt P50548 1-548); conditions: protein: recombinant; tags: N-terminal GST; dsDNA, one strand shown
T6 sequence: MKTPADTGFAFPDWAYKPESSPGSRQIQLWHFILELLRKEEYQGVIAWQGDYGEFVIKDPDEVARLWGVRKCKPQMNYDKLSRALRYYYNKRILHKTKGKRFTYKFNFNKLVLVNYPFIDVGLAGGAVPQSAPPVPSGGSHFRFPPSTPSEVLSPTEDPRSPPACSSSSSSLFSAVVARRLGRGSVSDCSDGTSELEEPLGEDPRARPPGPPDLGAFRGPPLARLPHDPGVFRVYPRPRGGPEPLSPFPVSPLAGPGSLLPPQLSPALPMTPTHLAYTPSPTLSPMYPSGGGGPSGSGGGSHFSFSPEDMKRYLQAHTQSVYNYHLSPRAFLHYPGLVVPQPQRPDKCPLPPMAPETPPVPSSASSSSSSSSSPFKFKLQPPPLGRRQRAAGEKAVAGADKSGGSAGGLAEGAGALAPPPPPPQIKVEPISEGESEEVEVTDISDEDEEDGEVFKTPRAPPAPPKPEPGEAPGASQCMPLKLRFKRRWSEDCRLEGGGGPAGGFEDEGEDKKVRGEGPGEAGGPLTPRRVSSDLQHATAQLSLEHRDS
Procedure, shortened: as §1

ETV3L = biological target: T7, ETV3L (Homo sapiens, UniProt Q6ZN32 1-361); conditions: protein: recombinant; tags: N-terminal GST; dsDNA, one strand shown
T7 sequence: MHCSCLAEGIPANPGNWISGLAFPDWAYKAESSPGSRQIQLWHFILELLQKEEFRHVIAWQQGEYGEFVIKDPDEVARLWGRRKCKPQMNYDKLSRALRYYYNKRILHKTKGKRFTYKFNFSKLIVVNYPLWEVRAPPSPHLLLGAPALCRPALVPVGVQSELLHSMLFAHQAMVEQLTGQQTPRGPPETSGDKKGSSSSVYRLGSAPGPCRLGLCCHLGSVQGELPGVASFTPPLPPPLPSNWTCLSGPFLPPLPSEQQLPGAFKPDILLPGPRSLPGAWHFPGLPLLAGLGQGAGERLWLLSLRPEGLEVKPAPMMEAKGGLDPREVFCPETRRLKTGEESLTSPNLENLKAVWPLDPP
Procedure, shortened: as §1

ETS2 = biological target: T8, ETS2 (Homo sapiens, UniProt P15036 1-469); conditions: protein: recombinant; tags: N-terminal GST; dsDNA, one strand shown
T8 sequence: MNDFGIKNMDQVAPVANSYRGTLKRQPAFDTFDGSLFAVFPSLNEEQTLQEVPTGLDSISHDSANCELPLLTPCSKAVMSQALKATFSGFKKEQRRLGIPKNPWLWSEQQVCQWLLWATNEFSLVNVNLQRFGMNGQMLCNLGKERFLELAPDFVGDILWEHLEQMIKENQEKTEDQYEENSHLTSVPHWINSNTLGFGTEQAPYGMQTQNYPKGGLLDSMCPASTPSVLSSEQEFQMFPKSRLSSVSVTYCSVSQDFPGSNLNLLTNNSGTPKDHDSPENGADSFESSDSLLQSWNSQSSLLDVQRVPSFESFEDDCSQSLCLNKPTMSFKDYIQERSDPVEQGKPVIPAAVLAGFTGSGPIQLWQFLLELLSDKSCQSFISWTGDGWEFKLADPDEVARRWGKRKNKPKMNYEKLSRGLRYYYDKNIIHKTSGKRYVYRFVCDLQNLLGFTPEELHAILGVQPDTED
Procedure, shortened: as §1

SPDEF = biological target: T9, SPDEF (Homo sapiens, UniProt O95238 1-335); conditions: protein: recombinant; tags: N-terminal GST; dsDNA, one strand shown
T9 sequence: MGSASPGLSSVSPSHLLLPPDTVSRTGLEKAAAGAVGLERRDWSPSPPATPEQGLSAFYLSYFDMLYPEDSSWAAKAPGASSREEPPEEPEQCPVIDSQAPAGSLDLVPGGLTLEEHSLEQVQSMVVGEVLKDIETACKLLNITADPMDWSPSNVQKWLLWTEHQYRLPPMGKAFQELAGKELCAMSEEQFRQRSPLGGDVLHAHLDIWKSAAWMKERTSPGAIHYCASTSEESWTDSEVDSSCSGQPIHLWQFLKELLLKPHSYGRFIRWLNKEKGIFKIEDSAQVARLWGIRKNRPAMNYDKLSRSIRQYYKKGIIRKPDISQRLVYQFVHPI
Procedure, shortened: as §1

ETV7 = biological target: T10, ETV7 (Homo sapiens, UniProt Q9Y603 1-341); conditions: protein: recombinant; tags: N-terminal GST; dsDNA, one strand shown
T10 sequence: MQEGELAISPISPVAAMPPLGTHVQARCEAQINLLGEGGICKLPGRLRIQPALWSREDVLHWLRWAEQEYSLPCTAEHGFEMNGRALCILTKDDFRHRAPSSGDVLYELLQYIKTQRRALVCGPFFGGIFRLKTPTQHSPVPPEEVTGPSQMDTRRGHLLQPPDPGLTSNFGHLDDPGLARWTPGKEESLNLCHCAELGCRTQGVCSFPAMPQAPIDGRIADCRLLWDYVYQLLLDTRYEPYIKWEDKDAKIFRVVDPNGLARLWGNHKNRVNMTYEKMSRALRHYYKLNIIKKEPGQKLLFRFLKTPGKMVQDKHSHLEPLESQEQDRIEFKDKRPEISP
Procedure, shortened: as §1

ELF5 = biological target: T11, ELF5 (Homo sapiens, UniProt Q9UKW6-2 1-255); conditions: protein: recombinant; tags: N-terminal GST; dsDNA, one strand shown
T11 sequence: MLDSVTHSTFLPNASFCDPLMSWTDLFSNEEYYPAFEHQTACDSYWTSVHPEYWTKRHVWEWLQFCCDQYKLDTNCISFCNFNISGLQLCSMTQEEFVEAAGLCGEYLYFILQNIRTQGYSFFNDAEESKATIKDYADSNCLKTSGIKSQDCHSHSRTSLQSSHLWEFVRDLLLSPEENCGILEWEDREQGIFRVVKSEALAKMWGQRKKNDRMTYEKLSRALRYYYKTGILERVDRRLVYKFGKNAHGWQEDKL
Procedure, shortened: as §1

ETV3 = biological target: T12, ETV3 (Homo sapiens, UniProt P41162-2 1-143); conditions: protein: recombinant; tags: N-terminal GST; dsDNA, one strand shown
T12 sequence: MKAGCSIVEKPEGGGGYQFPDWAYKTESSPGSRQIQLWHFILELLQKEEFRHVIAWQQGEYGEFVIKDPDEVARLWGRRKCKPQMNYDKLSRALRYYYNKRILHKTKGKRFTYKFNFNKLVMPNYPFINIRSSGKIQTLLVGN
Procedure, shortened: as §1

ETV6 = ETV6 (Homo sapiens, UniProt P41212 1-452); conditions: protein: recombinant; tags: N-terminal GST; dsDNA, one strand shown
Sequence of ETV6 (P41212 whole entry): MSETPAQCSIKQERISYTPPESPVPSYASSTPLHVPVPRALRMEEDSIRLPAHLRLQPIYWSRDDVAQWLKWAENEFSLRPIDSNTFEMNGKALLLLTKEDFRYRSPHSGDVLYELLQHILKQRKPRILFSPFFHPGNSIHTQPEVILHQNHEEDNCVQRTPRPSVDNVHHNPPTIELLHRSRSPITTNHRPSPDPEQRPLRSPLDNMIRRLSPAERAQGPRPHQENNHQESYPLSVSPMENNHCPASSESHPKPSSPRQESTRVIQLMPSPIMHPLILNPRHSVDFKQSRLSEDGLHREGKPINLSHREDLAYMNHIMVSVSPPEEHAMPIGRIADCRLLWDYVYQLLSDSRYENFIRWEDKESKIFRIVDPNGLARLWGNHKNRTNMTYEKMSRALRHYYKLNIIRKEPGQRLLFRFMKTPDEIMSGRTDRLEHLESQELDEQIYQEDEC
Procedure, shortened: as §1

TTACCC was tested. Which binding signal (FEV) did it give?
Its binding signal is 1.36 fold enrichment (6-mer frequency, TF over GST control).

What about the binding signal (ETV5) of the same sequence?
The binding signal was 1.36 fold enrichment (6-mer frequency, TF over GST control).

And the binding signal (HSF1)?
The binding signal was 1.43 fold enrichment (6-mer frequency, TF over GST control).

What about the binding signal (SPIC) of the same sequence?
Its binding signal is 1.4 fold enrichment (6-mer frequency, TF over GST control).

What about the binding signal (ELF4) of the same sequence?
Its binding signal is 1.48 fold enrichment (6-mer frequency, TF over GST control).

What about the binding signal (ELK4) of the same sequence?
The binding signal was 1.38 fold enrichment (6-mer frequency, TF over GST control).

What about the binding signal (ETV2) of the same sequence?
Its binding signal is 1.56 fold enrichment (6-mer frequency, TF over GST control).

What about the binding signal (ELF3) of the same sequence?
The binding signal was 1.14 fold enrichment (6-mer frequency, TF over GST control).

And the binding signal (CRX)?
Its binding signal is 1.95 fold enrichment (6-mer frequency, TF over GST control).

And the binding signal (ETV1)?
The binding signal was 1.35 fold enrichment (6-mer frequency, TF over GST control).

What about the binding signal (ERF) of the same sequence?
The binding signal was 1.35 fold enrichment (6-mer frequency, TF over GST control).

What about the binding signal (ETV3L) of the same sequence?
The binding signal was 1.26 fold enrichment (6-mer frequency, TF over GST control).

What about the binding signal (ETS2) of the same sequence?
Its binding signal is 1.42 fold enrichment (6-mer frequency, TF over GST control).

And the binding signal (SPDEF)?
The binding signal was 1.33 fold enrichment (6-mer frequency, TF over GST control).

What about the binding signal (ETV7) of the same sequence?
The binding signal was 1.41 fold enrichment (6-mer frequency, TF over GST control).

What about the binding signal (ELF5) of the same sequence?
The binding signal was 1.43 fold enrichment (6-mer frequency, TF over GST control).

And the binding signal (ETV3)?
The binding signal was 1.35 fold enrichment (6-mer frequency, TF over GST control).

And the binding signal (ETV6)?
The binding signal was 1.29 fold enrichment (6-mer frequency, TF over GST control).

Source: paper PMC7862700, “An all-to-all approach to the identification of sequence-specific readers for epigenetic DNA modifications on cytosine”
